The record followed here is PubChem BioAssay (Tox21).

A short description of assay [1]: Nuclear factor erythroid 2-related factor 2/antioxidant responsive element (Nrf2/ARE) small molecule agonists: qHTS cell viability counter screen in human keratinocytes (AID 1919968; active = well fitted curve in the direction sought with a large enough effect in the repeat runs; an effect the other way counts as inactive or inconclusive; also: nearly all actives have a fitted effect of over 55% in size). The gist of the method: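 Parallel cytotoxicity read: KeratinoSens HaCaT cells, compound treatment 23 h, viability by CellTiter-Fluor fluorescence 1 h post-reagent.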
The nature of assay [2]: Nuclear factor erythroid 2-related factor 2/antioxidant responsive element (Nrf2/ARE) small molecule agonists: luciferase reporter gene qHTS assay in human keratinocytes (AID 1919969). Also: nearly all actives have a fitted effect of over 35% in size. Also: potency is read from the fitted curve at half-maximal effect.
Assay [3] concerns the target Gonadotropin-releasing hormone receptor (Homo sapiens) (UniProt P30968). The assay can be described thus: Human gonadotropin-releasing hormone receptor (GnRHR) small molecule agonists, calcium flux assay in GnRHR-HEK293 cells (AID 1920063). Also: nearly all actives have a fitted effect of over 35% in size. The gist of the method: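 Calcium flux, agonist mode, human GnRHR stably integrated in HEK293; dye 1 h at 37 C before compound; Ex/Em=480/540 kinetic read, 3 min; 15 concentrations, triplicate.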
On the technique in general: A change in cytosolic calcium serves as a functional read-out for many receptors and channels.

The target in assay [4] is KiSS-1 receptor (Homo sapiens) (UniProt Q969F8). Kind of assay: Human kisspeptin (KISS1R) small molecule agonists, calcium flux assay in KISS1R-HEK293 cells (AID 1920064; active = well fitted curve in the direction sought with a large enough effect in the repeat runs; an effect the other way counts as inactive or inconclusive). The gist of the method: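 Triplicate 15-concentration series were applied to dye-loaded human KISS1R HEK293 cells, and agonist-evoked calcium fluorescence was captured for 3 min.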
KiSS-1 receptor (Homo sapiens), sequence (Q969F8 whole entry, looked up): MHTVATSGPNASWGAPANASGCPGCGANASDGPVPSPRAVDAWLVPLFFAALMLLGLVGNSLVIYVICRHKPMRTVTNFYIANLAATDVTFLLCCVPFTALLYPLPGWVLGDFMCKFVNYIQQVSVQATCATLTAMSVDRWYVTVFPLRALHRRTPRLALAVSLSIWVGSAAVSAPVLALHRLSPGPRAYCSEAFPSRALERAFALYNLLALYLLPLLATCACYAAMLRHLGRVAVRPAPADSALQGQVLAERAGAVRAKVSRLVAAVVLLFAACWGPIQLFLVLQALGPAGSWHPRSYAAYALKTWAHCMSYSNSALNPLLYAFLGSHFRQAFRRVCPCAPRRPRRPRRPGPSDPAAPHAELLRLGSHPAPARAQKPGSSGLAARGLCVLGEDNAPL
Assay [5] in a line: G protein-coupled receptor (GPCR) small molecule agonists, calcium flux assay: HEK293 wild type cell line counter screen (AID 1920065). The gist of the method: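 Non-specific calcium responders were flagged by adding DMSO-dissolved compounds to dye-loaded cells and reading 480/540 nm fluorescence each second for 3 min; ATP served as positive control.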
Assay [6] can be described thus: p53 small molecule agonists, cell-based qHTS assay with human liver microsomes (AID 1963577).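 Also: p53 response element beta-lactamase reporter cells with liver microsomes plus NADPH.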 The method, boiled down: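 Metabolically competent format: test substances, human liver microsomes and NADPH (both 0.5 mg/mL final) incubated with p53RE-bla cells 16 h at 37 C. Beta-lactamase reporter signal then quantified by fluorescence.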
For orientation: In qHTS, concentration-response curves come from the screen itself.

The nature of assay [7]: p53 small molecule agonists, cell-based qHTS assay with rat liver microsomes (AID 1963578). The gist of the method: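 Each plate received p53RE-bla cells, then compound, then rat liver microsomes and NADPH (both 0.5 mg/mL final). Plates were held 16 h at 37 C, and beta-lactamase activity was detected with LiveBLAzer over 2 h.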
Assay [8] in a line: p53 small molecule agonists, cell-based qHTS assay with human liver microsomes: qHTS cell viability counter screen (AID 1963579). Also: nearly all actives have a fitted effect of over 45% in size. The gist of the method:
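Tox21 library compounds, delivered from DMSO stocks, were tested on p53RE-bla cells together with 0.5 mg/mL human liver microsomes and 0.5 mg/mL NADPH (final) over 16 h at 37 C; CellTiter-Glo luminescence served as the cytotoxicity measure.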

A short description of assay [9]: p53 small molecule agonists, cell-based qHTS assay with rat liver microsomes: qHTS cell viability counter screen (AID 1963580). Also: nearly all actives have a fitted effect of over 45% in size. The method, boiled down: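 Cytotoxicity counter screen: intracellular ATP read by CellTiter-Glo luminescence in the p53 reporter wells. HCT-116 p53RE-bla cells were treated for 16 h at 37 C alongside rat liver microsomes and NADPH, each 0.5 mg/mL final.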

Assay [10] can be described thus: p53 small molecule agonists, cell-based qHTS assay: qHTS cell viability counter screen (AID 1963581). Also: nearly all actives have a fitted effect of over 45% in size. The method, boiled down:
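Multiplexed with the reporter read, a CellTiter-Glo step (30 min, room temperature) gauges ATP-based viability of HCT-116 p53RE-bla cells after 16 h compound incubation at 37 C.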

The nature of assay [11]: p53 small molecule agonists, cell-based qHTS assay (AID 1963582; active = well fitted activation curve with a large enough effect in the signal ratio in the repeat runs, not every such curve was filed as active; the % refers to the signal ratio). The method, boiled down: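 Beta-lactamase reporter cells (p53RE-bla) treated with compounds for 16 h at 37 C; FRET substrate, 2 h, room temperature; fluorescence intensity.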
A short description of assay [12]: cAMP Responsive Elements (CRE) small molecule agonists, cell-based qHTS assay (AID 1963590). The gist of the method: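 Quantitative HTS for CRE agonists: HEK 293T CRE-bla cells, overnight plating, 3 h compound incubation at 37 C/5% CO2, then 2 h room-temperature LiveBLAzer B/G FRET substrate loading.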
A short description of assay [13]: cAMP Responsive Elements (CRE) small molecule antagonists, cell-based qHTS assay (AID 1963591; active = well fitted inhibition curve with a large enough effect in the signal ratio in the repeat runs, not every such curve was filed as active; the % refers to the signal ratio). The gist of the method:
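Fluorescence intensity from cleaved LiveBLAzer B/G substrate (2 h, room temperature) quantified CRE-bla activity in HEK 293T cells exposed 3 h to compound with 0.25 uM final NKH477.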

Assay [14] has as its target Beta-2 adrenergic receptor (Homo sapiens) (UniProt P07550). Kind of assay: Adrenergic beta2 receptor (ADRB2) small molecule agonists, cell-based qHTS assay (AID 1963593).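 Also: CHO cells stably overexpressing human ADRB2.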 The method, boiled down: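 CHO cells stably over-expressing ADRB2 were plated overnight at 37C, then dosed with compounds plus a stimulation mix containing 100uM IBMX and 25uM Ro-20-1724 for 0.5hr at room temperature. cAMP was measured by HTRF competition, 1hr.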

The target of assay [15] is D(2) dopamine receptor (Homo sapiens) (UniProt P14416). The assay can be described thus: Dopamine D2 receptor (DRD2) small molecule agonists, cell-based qHTS assay (AID 1963594). Also: nearly all actives have a fitted effect of over 35% in size. The gist of the method:
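cAMP accumulation in DRD2-HEK293 cells measured by HTRF after 1 h detection; compounds added 10 min before NKH477 (200nM […]) forskolin-analogue stimulation, 30 min at room temperature, with Ro20-1724 present at 0.1 mM final.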

The target is the same in assay [16]. Kind of assay: Dopamine D2 receptor (DRD2) small molecule antagonists, cell-based qHTS assay (AID 1963595; active = well fitted inhibition curve with a large enough effect in the signal ratio in the repeat runs, with a control signal flat; the % refers to the signal ratio). The gist of the method: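 Antagonism was scored as restored cAMP in HEK293-DRD2 cells. These cells were stimulated with 200 nM NKH477 and 12 nM quinpirole for 30 min at room temperature, in the presence of 0.1 mM Ro20-1724.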
The target in assay [17] is Beta-2 adrenergic receptor (Homo sapiens) (UniProt P07550). Kind of assay: Adrenergic beta2 receptor (ADRB2) small molecule antagonists, cell-based qHTS assay (AID 1963592). Also: series mostly up to about 92 µM; nearly all actives have a fitted effect of over 50% in size. The gist of the method: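 Assay format: CHO-ADRB2 cells, 18-20hr seeding at 37C/5% CO2, then compound plus 1nM isoproterenol agonist mix for 0.5hr RT. Homogeneous time-resolved fluorescence cAMP detection after 1hr, expressed as 665/615 nm ratio.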
Beta-2 adrenergic receptor (Homo sapiens), sequence (P07550 whole entry, looked up): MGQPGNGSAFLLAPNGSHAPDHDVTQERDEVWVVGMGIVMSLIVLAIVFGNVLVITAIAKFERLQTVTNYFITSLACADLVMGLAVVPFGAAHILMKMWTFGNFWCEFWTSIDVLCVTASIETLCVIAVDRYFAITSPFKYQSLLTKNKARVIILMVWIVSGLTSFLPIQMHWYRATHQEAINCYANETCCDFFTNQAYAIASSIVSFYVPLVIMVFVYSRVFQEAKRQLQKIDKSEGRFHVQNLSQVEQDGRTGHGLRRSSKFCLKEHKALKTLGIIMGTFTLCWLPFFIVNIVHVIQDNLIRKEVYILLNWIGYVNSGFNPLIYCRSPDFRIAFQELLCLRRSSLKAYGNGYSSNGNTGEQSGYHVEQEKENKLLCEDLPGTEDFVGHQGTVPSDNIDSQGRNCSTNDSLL

In assay [18] the target is 5-hydroxytryptamine receptor 2A (Homo sapiens) (UniProt P28223). The assay can be described thus: 5-hydroxytryptamine receptor 2A (HTR2A) small molecule antagonists, cell-based qHTS assay (AID 1963586). Also: nearly all actives have a fitted effect of over 45% in size. The gist of the method: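 CHO cells stably expressing human HTR2A were plated for 18 h at 37 C, then loaded with calcium dye for 1 h. Compounds were preincubated 5 min at room temperature before DOI (4 nM solution) was added. Kinetic fluorescence was read for 3 min.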
5-hydroxytryptamine receptor 2A (Homo sapiens), sequence (P28223 whole entry, looked up): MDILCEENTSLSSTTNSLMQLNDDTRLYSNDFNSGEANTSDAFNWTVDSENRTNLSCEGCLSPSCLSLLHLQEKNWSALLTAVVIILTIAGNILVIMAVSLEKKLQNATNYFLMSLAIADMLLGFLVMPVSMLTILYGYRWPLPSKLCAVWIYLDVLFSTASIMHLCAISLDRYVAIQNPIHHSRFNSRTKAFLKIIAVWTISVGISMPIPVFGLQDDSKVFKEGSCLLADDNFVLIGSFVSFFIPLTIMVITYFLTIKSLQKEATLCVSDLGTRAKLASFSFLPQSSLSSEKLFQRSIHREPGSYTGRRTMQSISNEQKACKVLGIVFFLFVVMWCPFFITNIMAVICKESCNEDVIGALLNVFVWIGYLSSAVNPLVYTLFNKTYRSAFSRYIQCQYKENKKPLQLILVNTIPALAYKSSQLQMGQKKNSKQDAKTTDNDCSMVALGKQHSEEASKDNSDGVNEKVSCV

For assay [19] the target is unchanged. Kind of assay: 5-hydroxytryptamine receptor 2A (HTR2A) small molecule agonists, cell-based qHTS assay (AID 1963587). Also: potency is read from the fitted curve at half-maximal effect; nearly all actives have a fitted effect of over 30% in size. The gist of the method: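 Kinetic calcium-flux fluorescence (2 min, 1 sec intervals) after compound addition in agonist mode. HTR2A-CHO cells were cultured 18 h, then dye-loaded 1 h at 37 C.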
The target in assay [20] is Muscarinic acetylcholine receptor M1 (Homo sapiens) (UniProt P11229). The assay can be described thus: Cholinergic receptor muscarinic 1 (CHRM1) small molecule agonists, cell-based qHTS assay (AID 1963589). Also: nearly all actives have a fitted effect of over 35% in size. The method, boiled down: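 qHTS, 15-point titration, 3 independent runs: compounds pin-transferred onto dye-loaded CHRM1-CHO cells (human M1), calcium fluorescence followed every second to detect agonism.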
Muscarinic acetylcholine receptor M1 (Homo sapiens), sequence (P11229 whole entry, looked up): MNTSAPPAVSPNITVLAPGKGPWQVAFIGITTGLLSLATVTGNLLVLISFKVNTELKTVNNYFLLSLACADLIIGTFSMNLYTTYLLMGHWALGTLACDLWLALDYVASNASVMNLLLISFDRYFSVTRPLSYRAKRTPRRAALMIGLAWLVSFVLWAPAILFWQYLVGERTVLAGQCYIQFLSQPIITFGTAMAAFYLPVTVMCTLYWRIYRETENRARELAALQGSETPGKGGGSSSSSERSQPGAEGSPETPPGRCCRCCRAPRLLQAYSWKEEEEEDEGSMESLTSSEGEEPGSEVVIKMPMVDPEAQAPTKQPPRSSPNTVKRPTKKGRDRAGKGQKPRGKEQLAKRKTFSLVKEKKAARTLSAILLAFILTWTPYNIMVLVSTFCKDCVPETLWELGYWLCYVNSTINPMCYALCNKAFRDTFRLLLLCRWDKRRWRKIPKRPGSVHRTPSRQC

A number with no mark means an inactive call. Results filed as inconclusive are left out. Active and inactive are the calls of the source. Unless noted, calls follow the shape of the full dose curve.

Gonadotropin-releasing hormone receptor (Homo sapiens), sequence (P30968 whole entry, looked up): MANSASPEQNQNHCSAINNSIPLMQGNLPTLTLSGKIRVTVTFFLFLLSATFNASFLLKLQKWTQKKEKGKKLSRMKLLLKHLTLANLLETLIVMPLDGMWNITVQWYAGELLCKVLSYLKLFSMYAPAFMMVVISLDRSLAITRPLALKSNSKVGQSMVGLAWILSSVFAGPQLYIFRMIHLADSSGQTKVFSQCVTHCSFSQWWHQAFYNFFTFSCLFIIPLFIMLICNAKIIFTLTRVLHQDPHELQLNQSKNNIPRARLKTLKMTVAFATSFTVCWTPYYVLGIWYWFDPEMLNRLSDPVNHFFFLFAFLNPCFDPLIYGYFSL
D(2) dopamine receptor (Homo sapiens), sequence (P14416 whole entry, looked up): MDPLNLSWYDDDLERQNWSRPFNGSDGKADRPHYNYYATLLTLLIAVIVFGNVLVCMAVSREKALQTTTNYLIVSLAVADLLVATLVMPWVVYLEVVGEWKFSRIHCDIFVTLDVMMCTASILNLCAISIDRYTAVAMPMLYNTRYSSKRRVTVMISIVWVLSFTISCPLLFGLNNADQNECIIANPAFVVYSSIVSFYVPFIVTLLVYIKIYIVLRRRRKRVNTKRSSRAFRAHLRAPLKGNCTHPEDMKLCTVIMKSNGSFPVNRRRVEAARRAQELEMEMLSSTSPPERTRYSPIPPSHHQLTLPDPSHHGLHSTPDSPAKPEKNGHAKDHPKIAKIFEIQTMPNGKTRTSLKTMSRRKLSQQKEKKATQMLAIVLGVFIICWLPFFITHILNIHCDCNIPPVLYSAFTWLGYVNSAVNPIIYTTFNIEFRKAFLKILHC

On to `CNCCc1ccccn1`, for which the Potency result in [1], in [2], in assay [3], in assay [6], in assay [7] and in assay [8] was “inactive” each time. Moreover, the Potency entry in assay [9], in assay [10], in assay [11], in [12], in assay [13] and in assay [14] was “inactive” in each case. Besides, the Potency result in assay [15] and in [16] was “inactive” throughout. Further, the result in [4] and in [5] was inactive.

As to `CC[C@H]1OC(=O)[C@H](C)[C@@H](O[C@H]2C[C@@](C)(OC)[C@@H](O)[C@H](C)O2)[C@H](C)[C@@H](O[C@@H]2O[C@H](C)C[C@H](N(C)C)[C@H]2O)[C@](C)(O)C[C@@H](C)C(=O)[C@H](C)[C@@H](O)[C@]1(C)O`, the Potency result in assay [1], in assay [2], in assay [3], in assay [6], in assay [7] and in assay [8] was “inactive” in each case. For the same molecule, the Potency entry in [9], in assay [10], in assay [11], in [13], in [17] and in assay [14] was “inactive” each time. Besides, the Potency entry in assay [15] was “inactive”. The outcome in assay [4] and in assay [5] was inactive.

Take `C[C@@H]1[C@H](O)[C@@H](C)/C=C/C=C\C=C\C=C\C=C\C=C\C=C\[C@H](O[C@@H]2O[C@H](C)[C@@H](O)[C@H](N)[C@@H]2O)C[C@@H]2O[C@](O)(C[C@@H](O)C[C@@H](O)[C@H](O)CC[C@@H](O)C[C@@H](O)CC(=O)O[C@H]1C)C[C@H](O)[C@H]2C(=O)O` (stereo in doubt): the Potency entry in [1], in [3], in assay [6], in assay [7], in assay [8] and in assay [9] was “inactive” each time. The Potency entry in assay [10], in assay [11], in assay [17], in [14] and in [16] was “inactive” each time. Also, in assay [2], the Potency was 68.6 µM (active). Besides, the outcome in assay [4] and in [5] was inactive.

With `COC(=O)C(c1ccccc1Cl)N1CCc2sccc2C1` (stereo unspecified), the Potency entry in [1], in [2], in assay [3], in assay [6], in [7] and in assay [8] was “inactive” in each case. Besides, the Potency entry in assay [9], in assay [10], in assay [11], in assay [14], in assay [15] and in assay [16] was “inactive” in each case. Further, the outcome in assay [4] and in assay [5] was inactive.

Consider `CNS(=O)(=O)Cc1ccc2[nH]cc(CCN(C)C)c2c1`, for which the Potency entry in assay [1], in assay [2], in [3], in assay [6], in assay [7] and in [8] was “inactive” throughout. Besides, the Potency result in [9], in assay [10], in assay [11], in assay [12], in [13] and in [17] was “inactive” each time. Also, the Potency entry in assay [16] is “inactive”. In addition, the outcome in assay [4] and in assay [5] was inactive.

In the case of `CN1CCN(CCCN2c3ccccc3Sc3ccc(Cl)cc32)CC1`, the Potency entry in assay [1], in [2], in [3], in assay [6], in assay [7] and in assay [8] was “inactive” each time. The Potency entry in assay [9], in assay [10], in assay [11], in assay [14] and in [15] was “inactive” each time. Also, the result in [4] and in [5] was inactive.

`CC(=O)O[C@@H]1C(=O)O[C@@H]2[C@H]1OC(=O)[C@@H]2OC(C)=O`: the Potency entry in assay [1], in assay [3], in assay [6], in assay [7], in assay [8] and in assay [9] was “inactive” each time. The Potency result in [10], in assay [18], in assay [20], in assay [12], in assay [13] and in assay [17] was “inactive” in each case. Besides, the Potency entry in assay [14], in [15] and in assay [16] was “inactive” throughout. The figures for the Potency in assay [2] and in [19] were 29.8 µM (active) and 0.756 µM (active), respectively. The result in assay [4] and in [5] was inactive.

Consider `CCc1ccc(C(=O)C(C)CN2CCCCC2)cc1` (stereo unspecified), for which the Potency result in assay [1], in assay [2], in assay [3], in [6], in assay [7] and in [8] was “inactive” in each case. Further, the Potency result in assay [9], in [10], in assay [11], in assay [12], in assay [17] and in [14] was “inactive” throughout. For the same molecule, in assay [15], the Potency entry is “inactive”. Further, the outcome in assay [4] and in assay [5] was inactive.
